Results from publication PMC4336329 (PLoS ONE, 2015).
About 14,000 (4.5%) of roughly 310,000 compounds showed an effect of 50% or more. The effect is printed as a negative number. The sample holds strong results, similar compounds and a random draw of the others, so the mix is not that of the screen.

Target: human ether-à-go-go-related gene (hERG) potassium channel (human, UniProt Q12809)
Test: primary screen, population patch clamp on CHO cells stably expressing hERG; higher = less effect of the substance
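Also: peak tail current of the secondary pulse compared with the same well before compound.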

Chain of human ether-à-go-go-related gene (hERG) potassium channel (Q12809 whole entry, looked up): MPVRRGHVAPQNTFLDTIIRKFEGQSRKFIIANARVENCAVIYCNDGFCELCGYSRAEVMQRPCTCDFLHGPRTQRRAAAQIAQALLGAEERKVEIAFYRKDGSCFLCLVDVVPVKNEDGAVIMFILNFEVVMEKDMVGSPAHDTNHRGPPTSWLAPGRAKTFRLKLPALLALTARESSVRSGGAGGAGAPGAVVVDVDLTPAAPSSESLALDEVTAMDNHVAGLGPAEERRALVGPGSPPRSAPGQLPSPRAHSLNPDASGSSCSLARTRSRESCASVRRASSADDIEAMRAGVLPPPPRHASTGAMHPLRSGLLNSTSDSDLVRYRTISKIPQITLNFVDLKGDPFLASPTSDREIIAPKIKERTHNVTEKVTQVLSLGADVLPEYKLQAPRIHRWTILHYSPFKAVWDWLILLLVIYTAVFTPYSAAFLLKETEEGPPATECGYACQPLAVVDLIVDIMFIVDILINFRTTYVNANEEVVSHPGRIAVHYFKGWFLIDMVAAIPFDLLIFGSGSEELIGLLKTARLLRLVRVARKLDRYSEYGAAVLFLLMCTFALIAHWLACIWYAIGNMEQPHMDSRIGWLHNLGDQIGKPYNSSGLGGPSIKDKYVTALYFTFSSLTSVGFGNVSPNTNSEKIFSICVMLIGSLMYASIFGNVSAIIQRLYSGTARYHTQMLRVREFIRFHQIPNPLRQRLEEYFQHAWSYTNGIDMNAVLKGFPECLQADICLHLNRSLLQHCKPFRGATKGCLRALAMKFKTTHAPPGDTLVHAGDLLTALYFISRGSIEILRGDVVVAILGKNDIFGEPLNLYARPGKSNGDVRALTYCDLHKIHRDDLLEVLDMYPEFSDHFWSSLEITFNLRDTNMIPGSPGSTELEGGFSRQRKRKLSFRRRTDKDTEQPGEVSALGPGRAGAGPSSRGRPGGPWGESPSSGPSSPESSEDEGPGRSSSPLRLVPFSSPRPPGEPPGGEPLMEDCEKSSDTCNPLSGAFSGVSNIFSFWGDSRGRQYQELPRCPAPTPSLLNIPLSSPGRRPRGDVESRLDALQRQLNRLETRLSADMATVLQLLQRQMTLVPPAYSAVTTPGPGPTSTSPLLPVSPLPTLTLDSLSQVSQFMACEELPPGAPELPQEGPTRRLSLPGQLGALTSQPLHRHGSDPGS

Structure (SMILES)	hERG current change (%, negative = inhibition) at 10uM [%]
O=C(Cn1ncc2c3ccccc3n(Cc3ccccc3)c2c1=O)NCCN1CCOCC1	-57
O=C(N/N=C\c1cccc(F)c1)c1ccc(-c2ccccc2)cc1	27
CN(CC(=O)Nc1ccc(Cl)cc1)Cc1cc(=O)n2ccsc2n1	-33.3
Cc1[nH]c2ccccc2c1C(C[N+](=O)[O-])c1cccc(O)c1 (stereo not drawn)	8.53
CC(Sc1nnc(-c2cccs2)n1Cc1ccccc1)C(=O)NCc1ccc2c(c1)OCO2 (stereo not drawn)	-55.9
O=C(Nc1cc(S(=O)(=O)N2CCOCC2)ccc1-n1cncn1)c1ccc(Cl)cc1	-50.4
CCOC(=O)c1ccc(S(=O)(=O)N2CCN(C(C)=O)CC2)cc1	0.122
Clc1ccc(Cl)c(OCCCCN2CCNCC2)c1.O=C(O)C(=O)O	-17.4
COc1ccc(CCNC(=O)C2CCC(=O)N2CCc2ccccc2)cc1OC (stereo not drawn)	12.4
O=C(c1cc(COc2ccc(F)cc2Cl)on1)N1CCCCCC1	-3.89
Cc1ccc(S(=O)(=O)N2CCCC(C(=O)N(Cc3cccs3)C3CC3)C2)cc1 (stereo not drawn)	-67.7
COc1ccc(C(=O)NC2CC2)cc1OC1CCN(Cc2ccccc2)CC1	-81.6
COc1ccccc1Nc1nc(N)nc(CN2CCCCC2)n1	-54.9
COc1ccccc1OCC(=O)NCCSCc1ccc(Cl)cc1	-45
CC(C)C(NC(=O)c1ccccc1)C(=O)NC1CCCc2ccccc21 (stereo not drawn)	15
COC(=O)CCSCC(=O)Nc1cc(C)on1	-14.4
CCOC(=O)C(C(=O)OCC)N(C#N)c1nc(OC)nc(N(C)C)n1	-4.52
COc1ccc(CN2CCC(CO)(Cc3ccccc3C(F)(F)F)CC2)c(F)c1	-67.3
Cc1ccc(C(=O)C(C)OC(=O)CCN=C2NS(=O)(=O)c3ccccc32)cc1 (stereo not drawn)	6.4
CN(C)CCNC(=O)CN1C(=O)CSc2ccc(S(=O)(=O)N3CCCCC3)cc21	12.5
N#Cc1c(N)nc2c3c(sc(=N)c2c1N)NC(=O)CC3c1c(F)cccc1Cl (stereo not drawn)	-15.7
CCc1ccc(-c2cc(C(=O)NCCCn3ccnc3)c3ccccc3n2)s1	-73.6
O=C1/C(=C/c2cccs2)SC(=S)N1N1CCOCC1	5.26

Structure (SMILES)	hERG current change (%, negative = inhibition) at 10uM [%]
COc1cccc(C2CNC3(CCCC(C)C3)c3[nH]c4ccccc4c32)c1OC.Cl (stereo not drawn)	-23.6
Cc1cc2cccc(C)c2nc1SCC(=O)NNC(=O)c1ccco1	3.66
CSc1ccccc1OCc1cc(C(=O)N2CCSCC2)no1	0.366
COc1ccccc1NC(=O)C1CCN(C(=O)C2CC(=O)N(c3ccc(C)cc3)C2)CC1 (stereo not drawn)	-9.15
CC(C)c1cc(-c2cc(C(=O)Nc3ccccc3)on2)nc(NCC2CC2)n1	10.3
CSCc1ccc(C(=O)N2CCC(CCC(=O)N(C)Cc3ccccc3)CC2)o1	-50.7
O=c1ccnc(Nc2ccc(Cl)cc2)[nH]1	-10.3
O=C(/C=C/c1ccccc1)N1CCCN(C(=O)/C=C/c2ccccc2)CC1	-68.5
COc1cc(/C=C(\C#N)C(=O)Nc2ccccc2)ccc1OCCN1CCOCC1	-21.7
O=C(Nc1cccc(S(=O)(=O)Nc2ccccc2Cl)c1)c1ccc(Cl)nc1	-8.9
CC[C@@H](C)C(NC(=O)OC(C)(C)C)c1cn([C@@H](Cc2ccc(O)cc2)C(=O)N2CCN(C(=O)OC(C)(C)C)CC2)nn1 (stereo partly drawn)	-70
COc1cc(CN2CCCC(C(=O)c3ccccc3SC)C2)cc(OC)c1 (stereo not drawn)	-74.4
CS(=O)(=O)N1CCC(C(=O)Nc2cccc(F)c2)CC1	15.2
COc1cc(NC(=O)C2CCC(CNc3c(N4CCC(C)CC4)c(=O)c3=O)CC2)cc(OC)c1 (stereo not drawn)	16.7
CCN1CCCC1CNC(=O)CN(C)S(=O)(=O)c1ccc(Cl)cc1 (stereo not drawn)	-21.6
Cc1ccc(OCCOCCN2CCCC2)c(Br)c1.O=C(O)C(=O)O	-24.7
Cc1ccc(C(=O)CSc2ccccc2C(=O)O)cc1	16.9
COc1ccc(/C=C/C(=O)Nc2cc(S(=O)(=O)N3CCCCC3)ccc2N2CCCCC2)cc1OC	4.11
O=C(O)C(=O)O.c1ccc(CNc2nc(CN3CCOCC3)nc3scc(-c4ccccc4)c23)cc1	-20.6
COc1ccc(-n2c(-c3ccccc3)c[n+]3c2CCC3)cc1.[Br-]	-20.5
COc1ccc(NC(=O)CC2SC(=O)NC2=O)cc1 (stereo not drawn)	26.8
Cc1ccc(NN2C(=O)C=C(c3ccc(Cl)cc3)C2=O)cc1	13.9
CCN(CC(=O)Nc1ccc(N2CCOCC2)cc1)C(=O)Cc1ccccc1	3.76

Structure (SMILES)	hERG current change (%, negative = inhibition) at 10uM [%]
O=S(=O)(c1cccc2nsnc12)N1CCc2ccccc2C1	-34.8
COc1ccccc1NS(=O)(=O)c1ccc(C(=O)NCC2(N(C)C)CCCCC2)cc1	3.78
CCN(C1CCS(=O)(=O)C1)S(=O)(=O)c1ccc2ccccc2c1 (stereo not drawn)	-10.5
O=C(O)c1ccc(COc2ccc3c4c(c(=O)oc3c2)CCC4)o1	21.4
CC(C(=O)c1ccccc1)n1cnc2ccccc2c1=O (stereo not drawn)	-2.46
C=CCNc1ncnc2ccccc12	22.5
CCCCN(C(=O)NC(=O)Nc1cc(C)ccc1C)S(C)(=O)=O	17.9
Fc1ccc(Cn2nnnc2C(c2cccs2)N2CCCCCC2)cc1 (stereo not drawn)	-11.2
CN(C)S(=O)(=O)c1ccc(NC(=S)NC(=O)C2CCC2)cc1	10.3
CC(CNC(=O)c1ccc(C#N)cc1)NC(=O)c1ccc(C#N)cc1 (stereo not drawn)	-76.6
COc1ccc(C)cc1S(=O)(=O)N(C)CC(=O)N1CCC(C)CC1	22.8
Cc1cc(C)cc(NC(=O)N2CCCC2C(=O)Nc2ccc(-n3cnnn3)c(C)c2)c1 (stereo not drawn)	-12.3
CCN1CCSc2ccc(C(=O)Nc3ccc(NC(C)=O)cc3)cc21	1.22
COCc1ccc(CN2CCCC(CO)(Cc3cccc(OC)c3)C2)o1 (stereo not drawn)	-26.2
O=C(Nc1ccccc1Cl)NC1(C(=O)N2CCOCC2)CCCCC1	17.5
Br.CCOC(=O)c1c(CSC(=N)N)n(-c2ccc(C)cc2)c2cc(Br)c(OC(C)=O)cc12	-65.4
CCOC(=O)c1c(NC(=S)Nc2ccccc2)sc(C)c1C	4.49
CC(NC(=S)Nc1ccc(Cl)cc1)C(c1ccccc1)N1CCOCC1 (stereo not drawn)	-13
CC(C)c1ncc(S(=O)(=O)c2ccc(C(F)(F)F)cn2)c(N)n1	11.6
CC(Sc1nnc(CNc2cccc3ccccc23)n1-c1ccccc1)C(=O)N/N=C/c1ccco1 (stereo not drawn)	-10.2
Cc1ccc(OCC(=O)N(Cc2ccco2)C2CCS(=O)(=O)C2)cc1 (stereo not drawn)	-13
O=C(Cn1ccc2ccccc2c1=O)N1CCN(Cc2ccc3c(c2)OCO3)CC1	-14.8
CCOc1ccccc1NC(=O)c1ccc(Cl)c(NC(=O)CC(c2ccccc2)c2ccccc2)c1	2.16

Structure (SMILES)	hERG current change (%, negative = inhibition) at 10uM [%]
CN1CCN(Cc2c(C(=O)N3CCc4ccccc4C3)nc3ccc(Cl)cn23)CC1	-51.8
Cc1cc(NC(=O)CSc2nc3c(C)c(C)ccc3cc2C)no1	-44.6
C/C=C\C=C\C(=O)Nc1cccc(C2=NOC3(C2)C[C@@H](C(N)=O)N(C(=O)C(c2ccccc2)c2ccccc2)C3)c1 (stereo partly drawn)	0.545
COc1ccc(OC)c(CNC(=O)Cn2nc(C)c3c(C)n(-c4ccc(C)cc4)nc3c2=O)c1	3.27
Cc1ccc(/C(O)=C/C(=O)C(=O)NNC(=O)C(O)(c2ccccc2)c2ccccc2)cc1	14.5
COc1ccc(CN2CC(C(=O)NCCC(C)C)CC2=O)cc1 (stereo not drawn)	10.5
Cc1ccc(-n2c(SCC(=O)NCCC3=CCCCC3)nc3n[nH]c(C)c3c2=N)cc1Cl	-9.38
CCCCNc1c(-c2ccc(OC)c(SC3CCCCC3)c2)nc2cnccn12.O=C(O)C(F)(F)F	-14.4
O=C(Nc1ccc(F)cc1)C1CCCN(c2cnccn2)C1 (stereo not drawn)	-11.9
O=C(Cc1ccccc1)NC(NCCCN1CCOCC1)(C(F)(F)F)C(F)(F)F	5.2
CCN(C(=O)COC(=O)c1ccccc1NCCO)C1CCS(=O)(=O)C1 (stereo not drawn)	-5.97
CC1(C)CC2CC(C)(CN2C(=O)COC(=O)Cn2[nH]c(=O)c3ccccc3c2=O)C1 (stereo not drawn)	2.26
FC(F)(F)c1cccc(CNC2c3ccccc3-c3ccccc32)c1.O=C(O)C(=O)O	20.4
Cc1ccc(NC(=O)C(c2ccccc2)N2CCN(C(=O)c3ccco3)CC2)cc1 (stereo not drawn)	-72.9
COc1cccc(C(=O)NC2CC(C)(C)Cc3c2cnn3-c2cccc(F)c2)c1OC (stereo not drawn)	-52.3
Cc1ccc(S(=O)(=O)N2CCN(S(=O)(=O)N3CCCCC3)CC2)c(C)c1	-6.97
COc1cccc(OC)c1NC(=O)CN1CCC(NC(=O)c2cccc(F)c2)CC1	1.5
CN1C(=O)OC(C)(CCc2ccccc2)C1(C)O (stereo not drawn)	11.5
COc1ccc(-c2nn(-c3ccccc3)cc2C(=O)NCCCn2ccnc2)cc1	-39.4
Cc1cc(/C=C2/C(=N)N3C(=NC2=O)SN=C3S(C)(=O)=O)c(C)n1-c1ccccc1	0.917
OCC1(CCc2ccccc2)CCCN(C/C=C/c2ccccc2)C1 (stereo not drawn)	-73.5
